# Measurements taken from PubChem BioAssay.
# System: Sam68 (KHDRBS1)
# Assay: compounds binding KHDRBS1 protein – biochemical, small-molecule microarray, 635 nm fluorescence, primary screen (AID 1125);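 note: score merges 667 nm channel intensity with signal to noise over triplicate slides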
# Details: higher = more signal
row,Structure (SMILES),composite z-score
1,[N-]=[N+]=NCc1ccccc1[C@H]1OC(c2ccc(OCCCO)cc2)=N[C@@]1(Cc1ccccc1)C(=O)NCC(O)CO (stereo not given in full),0.966
2,NC(=O)NCC#Cc1ccc2c(c1)[C@]1(C(=O)N2)[C@H](c2ccccc2OCCO)N2[C@H](c3ccccc3)[C@H](c3ccccc3)OC(=O)[C@H]2[C@@H]1C(=O)N1CCCCCCC1,1.29
3,CC(C)(C)OC(=O)CC[C@@]1(C(N)=O)N=C(c2ccc(OCCCO)cc2)O[C@@H]1c1ccccc1N=[N+]=[N-],1.07
4,C=CCC(OC(C)=O)[C@@H]1[C@@H](N(Cc2ccc(-c3cccc(C(F)(F)F)c3)o2)C(=O)Cc2ccc(OC)cc2)c2cc(OCCCO)ccc2N1C(=O)Cc1ccc(OC)cc1 (stereo not given in full),-0.399
5,CCOC(=O)C1=CC[C@@H](c2cccc(Cl)c2)N(S(=O)(=O)c2ccc(C)cc2)[C@H]1c1ccc(C#N)cc1,1.29
6,Cc1ccc(F)cc1S(=O)(=O)N[C@@H]1CCN(Cc2ccc(C(F)(F)F)cc2)C1,0.144
7,C/C=C/[C@H](CCn1cc([C@H](O)c2ccccc2)nn1)[Si](C)(C)c1ccc(OC)cc1,-0.971
8,COCC1C2CC[C@H]3C(OCc4ccc(F)cc4C(F)(F)F)OC[C@]4(C)[C@H]3C2=C(CN4C(=O)OC(C)(C)C)[C@H](C)C1COC (stereo not given in full),1.2
9,C=C(/C(=C/C[C@@H](OC(=O)c1ccncc1)c1ccc(CO)o1)c1cc(C(=O)OC)ccc1OC)C(C)C,1.3
10,O=C1O[C@@H](c2ccccc2)[C@@H](c2ccccc2)N2[C@@H](c3ccc(O)cc3)[C@]3(C(=O)Nc4ccccc43)[C@@H](C(=O)N3CCCCCCC3)[C@H]12,1.29
11,COC(=O)[C@@]1(Cc2ccc(F)cc2)[C@H]2c3cc(C(=O)N4CCCC4)n(CCc4ccc(OC)c(Br)c4)c3C[C@H]2CN1C(=O)c1ccccc1,1.33
12,Cc1c(NC(=O)/C(C#N)=C/C=C/c2ccccc2)c(=O)n(-c2ccccc2)n1C,-0.144
13,C=C(C(=O)CC[C@@H](OC(=O)c1cccnc1)c1ccc(OCCO)cc1)C(C)C,0.921
14,O=c1cccc(-c2cccc3ccccc23)o1,0.11
15,Cc1ccc(S(=O)(=O)N2CC(C(=O)O)=CCC2c2ccccc2)cc1 (stereo not given),0.503
16,O=S(=O)(NCCCO)c1ccc(Br)cc1,0.522
17,C=CCOC(=O)[C@@H]1[C@H]2C(=O)O[C@H](c3ccccc3)[C@H](c3ccccc3)N2[C@H](c2ccc(OCCOC(=O)[C@H]3C[C@H]4C(=O)N[C@@H](Cc5ccccc5)C(=O)N4[C@H]3c3ccc(O)cc3)cc2)[C@@]12C(=O)Nc1ccc(I)cc12,1.29
18,C=CCNC(=O)[C@H]1[C@@H]2C(=O)O[C@@H](c3ccccc3)[C@@H](c3ccccc3)N2[C@@H](c2ccc(O)cc2)[C@]12C(=O)Nc1ccc(C#Cc3ccc(OC)cc3)cc12,1.3

row,Structure (SMILES),composite z-score
1,C[N+](C)(C)CCCC[C@@H]1NC(=O)[C@H]2C[C@@H](C(=O)O)[C@@H](c3cccc(OCCO)c3)N2C1=O,1.31
2,Cn1c2c(c3ccccc31)C(=O)C1NC2C=CC1(C)C(=O)OCc1ccccc1 (stereo not given),1
3,CCCCC(=C=CC[C@H](O)c1ccccc1OCCO)C[C@H](O)c1cc(Cl)cc(Cl)c1O,0.811
4,COc1c(C)cc(-c2cc3c(c(-c4ccccc4)n2)[Si](C(C)C)(C(C)C)O[C@H]3c2ccccc2)cc1C,0.111
5,C=CCN1Cc2ccccc2C[C@]2(N=C(c3ccc(OCCCO)cc3)O[C@@H]2c2ccccc2)C1=O,1.3
6,O=C(N1CCCCC1)[C@]1(CCS(=O)(=O)c2ccccc2)N=C(c2ccc(OCCCO)cc2)O[C@@H]1c1ccccc1,1.27
7,COc1ccc([Si](C)(C)[C@@H]2[C@@H](CCO)O[C@]3(C(=O)N(Cc4ccccc4)c4ccc(N(C=O)c5ccccc5)cc43)[C@H]2C)cc1,0.601
8,Cc1ccc(S[C@]2(C(=O)NCCCN(C)C)CC(=O)N(C(C)C)[C@@H]2c2ccc(CO)cc2I)cc1,0.271
9,C=C(COC)C(=O)CC[C@H](OC(=O)c1cccnc1)c1ccccc1OCCO,1.32
10,CC(c1ccccc1)C(O)C1C=CC2C(=O)N(Cc3ccccc3)C(=O)C2N1n1cnnc1 (stereo not given),0.669
11,CN1C(=O)C2C=CC(C(O)C(C)(C)C)N(Nc3ccccc3)C2C1=O (stereo not given),-0.141
12,CS(=O)(=O)CCOC(=O)C1=CC(c2ccc(CO)cc2)=CC(c2cccs2)N(Cc2cccc(OC(F)(F)F)c2)C=C1C(=O)OCCS(C)(=O)=O (stereo not given),1.13
13,Cc1ccc([C@H]2C(C(=O)O)=C[C@@H](C(C)C)N2S(=O)(=O)c2ccc(C)cc2)cc1,1.3
14,COC(=O)[C@@]1(Cc2ccc(OC)cc2)[C@H]2c3cc(C(=O)N(C)C)n(Cc4ccc(OC)c(OC)c4)c3C[C@H]2CN1C(=O)c1ccccc1,1.29
15,CN1C(=O)C2C=CC(C(O)C=Cc3ccc([N+](=O)[O-])cc3)N(N3CCCCC3)C2C1=O (stereo not given),1.31
16,C=CCOC(=O)[C@H]1[C@@H]2C(=O)O[C@@H](c3ccccc3)[C@@H](c3ccccc3)N2[C@@H](c2ccc(OCCOC(=O)[C@H]3C[C@H]4C(=O)N[C@@H](CCCC[N+](C)(C)C)C(=O)N4[C@H]3c3ccc(O)cc3)cc2)[C@]12C(=O)Nc1ccccc12,0.028
17,[N-]=[N+]=Nc1ccccc1[C@@H]1OC(c2ccc(OCCCO)cc2)=N[C@]1(CCS(=O)(=O)c1ccccc1)C(=O)N1CCCCC1,1.29
